Laboratory results published in ChEMBL document CHEMBL3988442, “University of Dundee, Small-Polar-MMV Screening Library” (2021).
About 13,000 (27%) of roughly 48,000 compounds showed an effect of 50% or more. The list shows a part of the results.

system: Wolbachia pipientis; test: Anti-Wolbachia Cell-Based Screen; assay type: functional; set-up: scale not given: in the data most compounds retested in dose-response had high values; details: 5 µM

In order of falling “Percent Effect” value:
1. O=C(CN1CCCCC1Cn1cncn1)NCCOc1ccccc1 (stereo not drawn)  140%
2. CNC(=O)NCC(CO)Cc1cccc(OC(F)(F)F)c1 (stereo not drawn)  137.5%
3. O=C(CN1CCCC1Cn1cncn1)NCCOc1ccc(F)cc1 (stereo not drawn)  135.9%
4. Clc1ccccc1Cn1cc(CNC2CCc3ncnn3C2)cn1 (stereo not drawn)  121.3%
5. CNC(=O)NCC(CO)Cc1ccccc1OC(F)(F)F (stereo not drawn)  119.9%
6. Cc1cccc(OCCNC(=O)CN2CCCC2Cn2cncn2)c1 (stereo not drawn)  115.7%
7. O=C(CN1CCCC1Cn1cncn1)NCCOc1ccccc1 (stereo not drawn)  108.3%
8. c1ccc(-n2cc(CNC3CCc4ncnn4C3)cn2)cc1 (stereo not drawn)  107.7%
9. COc1ncccc1C(=O)N1CCc2c(ncnc2N2CCOCC2)C1  105%
10. O=C(NCC(CO)Cc1cccc(OC(F)(F)F)c1)c1cnccn1 (stereo not drawn)  103%
11. c1cncc(CNC2CCc3ncnn3C2)c1 (stereo not drawn)  100.1%
12. CC(C)N1CCCCC1c1nc(N(C)C)ncc1I.Cl (stereo not drawn)  76.51%
13. CC(C)N1CCCC1c1nc(N(C)C)ncc1I (stereo not drawn)  51.47%
14. Cn1cc(CNC2CCc3ncnn3C2)c(-c2ccncc2)n1 (stereo not drawn)  11.86%
15. CCOCc1ccccc1NC(=O)NC1CCN(c2ccccc2)C1 (stereo not drawn)  9.486%
16. CC1=N[C@@]2(CC[C@@H]3CN(C(=O)NCC(C)C)C[C@@H]32)C(=O)N1CC(C)C  8.203%
17. O=S(=O)(N1CCCCCC1)N1CCN(Cc2ccc(F)cc2Br)CC1  6.465%
18. Cc1ccc(C2CCCN2CC(=O)N(CCC#N)c2ccccc2)cc1 (stereo not drawn)  5.667%
19. CN(Cc1cccc(OC(F)(F)F)c1)C(=O)c1ccncc1F  3.384%
20. CCN1CCC(NC(=O)CN2CCCC2Cn2cncn2)CC1 (stereo not drawn)  1.475%
21. c1ccc(Cn2cc(CNC3CCc4ncnn4C3)cn2)cc1 (stereo not drawn)  1.382%
22. c1csc(-c2noc(COCC3CCCO3)n2)c1 (stereo not drawn)  0.9659%
23. CN(Cc1ccccc1OC(F)(F)F)C(=O)C1CC1  0.731%
24. Cc1nc(C)n(C2CCCN(C(=O)c3cccc4[nH]ncc34)C2)n1 (stereo not drawn)  0.6187%
25. CN(C)c1ccc(NC(=O)N2CCCCCC2c2ccncc2)cn1 (stereo not drawn)  0.3778%
26. O=C(CN1CCCC1Cn1cncn1)NCCOc1cccc(F)c1 (stereo not drawn)  0.2795%
27. CCc1cnc(CN2CCOC(c3nc(C)n[nH]3)C2)o1 (stereo not drawn)  -1.85%
28. CC(O)CN1CCC(CNCc2ccccc2OC(F)(F)F)CC1 (stereo not drawn)  -2.479%
29. O=C(CN1CCCC1Cn1cncn1)Nc1cccnc1 (stereo not drawn)  -2.58%
30. Cn1cc(CNC2CCc3ncnn3C2)c(-c2cccnc2)n1 (stereo not drawn)  -2.662%
31. O=C(c1ccc[nH]1)N1CCC2(CC1)C(=O)Nc1ccccc12  -2.806%
32. CC(CNC(=O)c1cnccn1)Oc1cccc(Br)c1 (stereo not drawn)  -3.895%
33. CN1N=C(C(=O)N2CCN(c3ncccc3Cl)CC2)CCC1=O  -3.997%
34. CC(C)C(=O)NCCCn1ncc2c(Cl)cccc21  -4.05%
35. O=C(c1ncc[nH]1)N1CCC(n2cc(-c3ccccn3)nn2)CC1  -4.702%
36. O=C(CN1CCCC1Cn1cncn1)NC(C1CC1)C1CC1 (stereo not drawn)  -5.289%
37. COc1ccc(CNC[C@@]2(COc3cccnc3)C[C@@H](O)[C@@H](O)C2)cc1.Cl  -5.616%
38. O=C(CN1CCCCC1Cn1cncn1)NC1CCN(C2CC2)CC1 (stereo not drawn)  -6.056%
39. CN(Cc1cccc(OC(F)(F)F)c1)C(=O)Cc1ccon1  -6.414%
40. CC(C)C1CN(Cc2cnc(N(C)C)nc2)CCCN1CC1CC1 (stereo not drawn)  -7.489%
41. O=C(CN1CCCC1Cn1cncn1)NCCc1c(F)cccc1F (stereo not drawn)  -7.499%
42. CCc1ccc(-c2nn3c(nc2=O)-c2ccccc2NC3C(=O)O)cc1 (stereo not drawn)  -8.075%
43. O=C(CN1CCCC(Cn2cncn2)C1)NCCOc1ccccc1 (stereo not drawn)  -8.945%
44. CCSCCC(C)NC(=O)Nc1cccn(C)c1=O (stereo not drawn)  -9.489%
45. O=C(c1ncccc1O)N1CCc2c(ncnc2N2CCOCC2)C1  -10.43%
46. c1ccc(-n2ncc(CNC3CCc4ncnn4C3)n2)cc1 (stereo not drawn)  -11.2%
47. O=C(NCC(Cc1cccc(F)c1)N1CCCC1=O)c1cnccn1 (stereo not drawn)  -11.28%
48. Clc1ccc(-n2cc(CNC3CCc4ncnn4C3)cn2)cc1 (stereo not drawn)  -12.36%
49. COCCOc1ccnc(-c2noc([C@@H]3CCCN3C(C)C)n2)c1  -15.24%
50. COCC(NC(=O)NCc1cccc(C#N)c1)c1ccco1 (stereo not drawn)  -16.03%
51. COCc1ccc(C(=O)N2CCc3c(ncnc3N3CCOCC3)C2)o1  -21.39%
52. Cc1nc(C)c(Cc2nc(C3CC3)n[nH]2)c(=O)[nH]1  -38.01%
53. c1ccc2c(c1)CC(N1CCCN(Cc3cccc4nonc34)CC1)C2  -60.59%
